Rows were chosen to be rich in hits. Some 12% of all compounds tested hit in one or more screens of this group.
Sfp PPTase inh: Sfp phosphopantetheinyl transferase inhibition; Q9F4F7; Biochemical Sfp PPTase activity, qHTS; Potency, µM, for inactives: largest response in the series, negative = inhibition, actives largely listed as inhibitors; 3.5% of 310,000 active; AID 1490;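 further: the enzyme is Sfp with the accession as filed and its product quenches rhodamine fluorescence; 0% = enzyme reaction without inhibitor and -100% = no enzyme wells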
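After 15 min at room temperature with compound, 15 nM Sfp received 5 uM rhodamine-CoA plus 12.5 uM BHQ-2-ybbR (50 mM Hepes pH 7.6, 10 mM MgCl2). Rate came from the fluorescence difference over 30 min, ex 525/em 598 nm.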
HP1b chromo inh: HP1-beta chromodomain-methylated histone interaction inhibition; AlphaScreen HP1-beta / biotin-H3K9me3 peptide binding; Potency, µM (series often up to 114 µM), for inactives: at the top dose activity change, negative = inhibition, hits mostly inhibitors; 0.56% of 390,000 active; AID 540317; further: nearly all actives have a fitted effect of over 70% in size
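AlphaScreen: HP1-beta (50 nM) preformed 30 min with biotin-H3(1-18)K9me3 peptide (50 nM) in PBS pH 7.4, 0.01% Tween-20. Compound added for 30 min at RT, then streptavidin donor/nickel chelate acceptor beads (10 ug/mL) for 30 min.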
BAZ2B block: blocks human BAZ2B | 4.4% of 360,000 active | AID 504333 | AlphaScreen BAZ2B-H3K14Ac peptide displacement | Potency, µM (titrated, usually from 114 µM), for inactives: at the highest dose activity change, negative = inhibition, usual class: inhibitors | Q9UIF8; further: on the % scale 0 is the no-effect control and ±100 the full control effect; nearly all actives have a fitted effect of over 60% in size
Target sequence (Q9UIF8 whole entry, looked up): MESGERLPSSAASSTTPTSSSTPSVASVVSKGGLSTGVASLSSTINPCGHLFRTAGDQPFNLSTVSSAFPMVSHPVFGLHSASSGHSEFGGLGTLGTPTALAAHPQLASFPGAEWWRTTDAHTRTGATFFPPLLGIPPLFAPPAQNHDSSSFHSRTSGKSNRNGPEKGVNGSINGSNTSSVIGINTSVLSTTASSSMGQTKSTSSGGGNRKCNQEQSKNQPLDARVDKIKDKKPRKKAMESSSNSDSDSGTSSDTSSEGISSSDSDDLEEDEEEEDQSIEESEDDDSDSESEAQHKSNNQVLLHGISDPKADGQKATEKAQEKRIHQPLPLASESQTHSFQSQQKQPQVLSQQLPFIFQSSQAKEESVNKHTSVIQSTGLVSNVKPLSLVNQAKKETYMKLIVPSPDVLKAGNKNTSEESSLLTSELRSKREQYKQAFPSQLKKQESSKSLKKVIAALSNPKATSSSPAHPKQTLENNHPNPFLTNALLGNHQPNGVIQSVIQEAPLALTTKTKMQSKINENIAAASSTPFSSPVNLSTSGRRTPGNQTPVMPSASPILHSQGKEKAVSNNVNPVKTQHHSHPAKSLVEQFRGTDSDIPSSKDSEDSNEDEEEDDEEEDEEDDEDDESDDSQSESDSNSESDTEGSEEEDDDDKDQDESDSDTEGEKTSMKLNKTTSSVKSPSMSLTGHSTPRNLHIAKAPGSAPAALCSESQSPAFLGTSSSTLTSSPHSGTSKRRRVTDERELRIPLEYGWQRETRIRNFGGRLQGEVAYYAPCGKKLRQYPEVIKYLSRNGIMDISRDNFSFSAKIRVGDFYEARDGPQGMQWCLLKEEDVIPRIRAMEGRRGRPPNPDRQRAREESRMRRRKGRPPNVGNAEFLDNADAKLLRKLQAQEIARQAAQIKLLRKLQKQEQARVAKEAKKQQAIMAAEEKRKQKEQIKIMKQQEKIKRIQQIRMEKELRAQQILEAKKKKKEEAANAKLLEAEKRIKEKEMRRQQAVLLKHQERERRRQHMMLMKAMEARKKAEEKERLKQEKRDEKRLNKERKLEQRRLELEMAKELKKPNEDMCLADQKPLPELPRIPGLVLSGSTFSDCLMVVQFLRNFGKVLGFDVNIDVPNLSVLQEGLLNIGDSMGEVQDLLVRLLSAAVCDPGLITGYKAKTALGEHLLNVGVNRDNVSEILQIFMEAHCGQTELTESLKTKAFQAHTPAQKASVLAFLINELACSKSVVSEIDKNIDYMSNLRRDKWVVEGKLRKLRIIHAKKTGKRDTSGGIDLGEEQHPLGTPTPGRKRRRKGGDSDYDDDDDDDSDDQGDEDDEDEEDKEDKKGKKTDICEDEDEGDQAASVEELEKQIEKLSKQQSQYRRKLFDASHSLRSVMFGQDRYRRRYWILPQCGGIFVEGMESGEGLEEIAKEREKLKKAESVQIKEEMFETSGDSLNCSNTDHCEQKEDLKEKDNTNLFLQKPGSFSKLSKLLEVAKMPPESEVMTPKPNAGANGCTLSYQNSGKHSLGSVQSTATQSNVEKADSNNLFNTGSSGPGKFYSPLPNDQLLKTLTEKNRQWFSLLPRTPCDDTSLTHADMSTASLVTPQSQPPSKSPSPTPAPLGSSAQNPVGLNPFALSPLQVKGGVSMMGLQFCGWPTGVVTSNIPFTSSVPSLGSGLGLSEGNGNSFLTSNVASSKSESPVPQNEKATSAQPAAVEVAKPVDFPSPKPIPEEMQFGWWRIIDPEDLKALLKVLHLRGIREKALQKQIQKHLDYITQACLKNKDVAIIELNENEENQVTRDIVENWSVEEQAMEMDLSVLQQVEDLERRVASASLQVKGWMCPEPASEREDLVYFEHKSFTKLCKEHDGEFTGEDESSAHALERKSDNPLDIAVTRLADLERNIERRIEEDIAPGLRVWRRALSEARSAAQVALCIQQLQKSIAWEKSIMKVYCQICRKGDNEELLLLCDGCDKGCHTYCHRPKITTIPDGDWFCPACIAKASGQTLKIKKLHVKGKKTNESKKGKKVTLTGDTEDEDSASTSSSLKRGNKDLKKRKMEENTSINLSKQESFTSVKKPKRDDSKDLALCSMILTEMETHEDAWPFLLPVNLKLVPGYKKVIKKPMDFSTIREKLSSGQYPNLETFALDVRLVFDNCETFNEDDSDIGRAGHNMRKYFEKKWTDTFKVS
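AlphaScreen displacement: compounds (up to 110uM) incubated 30 min at room temperature with a preformed 50 nM BAZ2B/50 nM biotinylated H3K14Ac peptide complex in PBS pH 7.4 with Tween-20. Donor and acceptor beads at 10 ug/mL final added, 20 min light-protected before reading.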
JMJD2A Tudor: JMJD2A Tudor domain (human) inhibition. AlphaScreen JMJD2A-Tudor / H3K4me3 peptide binding. Potency, µM (top dose mostly 114 µM), for inactives: at the top dose activity change, negative = inhibition, usual class: inhibitors. 4.4% of 390,000 active. AID 504339; further: on the % scale 0 is the no-effect control and ±100 the full control effect; nearly all actives have a fitted effect of over 50% in size
G9a inh: blocks human histone lysine methyltransferase G9a; G9a H3K9 monomethylation, AlphaScreen, 2 h; Potency, µM (top dose mostly 102 µM), without a hit: top-dose activity, negative = inhibition, hits mostly inhibitors; 8.8% of 350,000 active; AID 504332; further: on the % scale 0 is the no-effect control and ±100 the full control effect; nearly all actives have a fitted effect of over 75% in size
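AlphaScreen read-out: biotin-H3K9 peptide (500 nM) methylation by 20 nM enzyme with 20 uM SAM, 2 h at room temperature after 15 min compound preincubation; anti-monomethyl H3K9 antibody plus donor/acceptor beads, 10 min dark.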
Starred values were filed as active, the others as inactive; ? = inconclusive; . = no result given; [ ] = dose if it differs, or a comment. The call rests on the fitted dose curve; in most records, active means well fitted curve in the direction sought with a large enough effect; inconclusive means small, poorly fitted or top-dose-only effect, or another doubt; inactive means no such curve, though single readings can be large; an effect the other way counts as inactive or inconclusive. Potency means the concentration at half of the fitted maximal effect.

SMILES	Sfp PPTase inh	HP1b chromo inh	BAZ2B block	JMJD2A Tudor	G9a inh
COc1ccc(-c2csc(NC(=O)C3CC(=O)N(Cc4ccccc4)C3)n2)cc1OC (stereo not drawn)	2%	-24%	?	?	50µM*
Cc1cn2c(=O)c(S(=O)(=O)Nc3ccc(N4CCOCC4)cc3)c(C)nc2s1	.	45%	-16%	1%	-31%[59 µM]
Cc1ccc2c(c1)[C@H]1[C@H](CO2)[C@H](c2ccccc2)[C@]2(C)C(=O)N(Cc3ccc(F)cc3)CC(=O)N12	.	3%	.	?	.
NC(=O)CSc1nnc(NC(=O)C2CC(=O)N(c3ccc(F)cc3)C2)s1 (stereo not drawn)	?	19%	?	-22%	.
O=C(c1ccccc1)N1CCN(CC(O)COc2ccc(Br)cc2)CC1 (stereo not drawn)	16%	41%	-27%	-3%	4%
c1ccc(-c2nc(-c3ccccn3)nc(-c3ccccn3)n2)nc1	?	10%	-4%	-18%	47%[59 µM]
CCCC[C@@H]1C=C(C(=O)O)[C@H](c2ccc(Cl)c(Cl)c2)N1S(=O)(=O)c1ccc(C)cc1	.	19%	.	-22%	.
OCCN(CCO)c1ccc(C(c2ccccc2Cl)c2ccc(N(CCO)CCO)cc2Cl)c(Cl)c1	-10%	-14%	?	?	45µM*
Cc1nc(Nc2ccccc2)sc1C(=O)c1ccc(F)cc1	-20%	38%	?	3%	?
CCCOc1ccc(Cl)cc1/C=C1/C(=O)ON=C1C	?	9%	-24%	7.9µM*	32µM*
CCOc1ccc(NC(=O)C2CSC(c3ccncc3)=N2)cc1 (stereo not drawn)	-11%	27%	-5%	-7%	50µM*
OCCCNC(=S)Nc1ccc2nc(-c3ccccn3)c(-c3ccccn3)nc2c1	-13%	25%	0%	-25%	-14%
COc1ccccc1NC(=O)NCc1ccc(C)n1C	2%	7%	-25%	-13%	10%[12.7 µM]
Cc1cc(NC(=O)CSc2ccc3nnc(-c4cccc(F)c4)n3n2)no1	-7%	24%	-2%	-1%	22µM*
CC1(C)CC(=O)CC2(C1)NCC(c1ccccc1)c1c2[nH]c2ccccc12 (stereo not drawn)	-3%	16%	-35%	?	?
CC(C)[C@@H](CC(=O)N[C@@H]1CCNC[C@H]1C(=O)N[C@H](CC(=O)N[C@@H](CCC(=O)O)CC(=O)O)Cc1c[nH]c2ccccc12)NC(=O)C[C@H](Cc1c[nH]c2ccccc12)NC(=O)[C@@H]1CNCC[C@H]1N	-12%	.	.	.	.
CNC(=O)c1ccc(-c2sc3nc(N4CCOCC4)c4c(c3c2N)CC(C)(C)OC4)o1	79µM*	39%	?	-3%	7%[0.501 µM]
Nc1nc2nn(-c3ccccc3)nc2c(=O)[nH]1	-3%	21%	-12%	-4%	-4%[59 µM]
O=C(c1cc([N+](=O)[O-])ccc1Cl)N1c2ccccc2Sc2ccccc21	-11%	-34%	?	?	8.9µM*
CCc1cc2c(nc1CC)CCN(CC/C(C)=N/O[C@@H](C)CN1CCCc3nc(C)c(C)cc31)C2	-6%	.	.	.	.
CC(NS(=O)(=O)c1ccc2ccccc2c1)c1ccccn1 (stereo not drawn)	.	28%	.	50µM*	.
CN1c2ccsc2/C(=N/Nc2ccccc2)CS1(=O)=O	?	?	?	56µM*	25µM*
Cc1cc(OCC(=O)OCC(=O)N2c3ccccc3NC(=O)C2(C)C)ccc1Cl	.	2%	79µM*	?	18%[12.7 µM]
C/C(=N\Nc1ccc(C(=O)O)cc1)c1ccc(-n2ccnc2)cc1	8%	32%	-23%	-29%	13µM*
COn1c(-c2ccccc2)nc2c1CCc1c-2no[n+]1[O-]	19%	19%	6%	-6%	14%[59 µM]
SMILES	Sfp PPTase inh	HP1b chromo inh	BAZ2B block	JMJD2A Tudor	G9a inh
O=c1[nH]c(-c2ccccn2)nc2sc(-c3ccccc3)cc12	4µM*	47%	45µM*	?	8.9µM*
Cc1ccc(-n2c(-c3cnccn3)n[nH]c2=S)c(Br)c1	-5%	44%	-30%	16µM*	18µM*
O=C(c1ccccc1)n1c(=S)nc2ccccn21	14%	7%	6%	-14%	?
N#Cc1ccccc1Cn1cc(/C=C/[N+](=O)[O-])c2ccccc21	-28%	7%	?	-23%	50µM*
CC(C)(C)c1ccc2c(c1)OC(C(=O)N/N=C\c1ccccn1)CO2 (stereo not drawn)	10%	33%	2%	-10%	3%[59 µM]
CC(=O)C1=C(O)C(=O)N(CCc2c[nH]c3ccccc23)C1c1cccc(O)c1 (stereo not drawn)	-4%	-5%	?	79µM*	?
CC(=O)c1cccc(NC(=O)Nc2cccs2)c1	?	1%	?	-23%	?
COc1ccc(C(=O)NC(=S)NNC(=O)c2c(-c3ccccc3)noc2C)cc1OC	27%	6%	-10%	-28%	32µM*
Cc1csc2nc(CSc3nc4ccccc4o3)cn12	56µM*	15%	-5%	-19%	?
CCn1c(-c2ccc(Cl)cc2)n[nH]c1=S	2%	-3%	3%	5µM*	1.3µM*
C=CCSC1=C(C#N)C(c2cccc(OC)c2)CC(=O)N1 (stereo not drawn)	35µM*	-6%	5%	-8%	45µM*
Cc1ccc(C(=O)OCC(=O)c2ccc(CC(=O)N3CCOCC3)s2)cc1C	.	19%	50µM*	?	?
COc1ccc(-n2c(-c3ccc(C)cc3)cc3c2CC(C)(C)CC3=O)cc1Cl	.	?	5µM*	32µM*	10µM*
CC(C)(C)c1ccc(C[C@H](C(=O)O)N2C(=O)c3ccc(C(=O)O)cc3C2=O)cc1	31%	.	1%	-23%	-6%[12.7 µM]
O=C(CCS(=O)(=O)c1ccc(Br)cc1)NC1CCCC1	10%	-28%	50µM*	50µM*	45µM*
O=C(Nc1ccc(Nc2ccccc2)cc1)c1ccc(Br)o1	5%	?	22µM*	40µM*	35µM*
CCCC(=O)c1ccc(OC(=O)c2c(-c3ccccc3Cl)noc2C)cc1	.	76%	22%	31%	46%[59 µM]
Cc1ccc(NC(=O)CCNS(=O)(=O)c2ccc3[nH]c(=O)oc3c2)c(Cl)c1	9%	38%	-4%	-7%	7%[59 µM]
S=C(S)O[C@@H]1C[C@@H]2C[C@H]1[C@@H]1CCC[C@H]21	12%	.	.	.	.
CC(C)=CCC/C(C)=C/CNC(=O)C[C@H]1C[C@H](C(=O)N2CCOCC2)[C@@]2(CCC3CCCC3)c3[nH]c4cc(-c5ccco5)ccc4c3CCN2C1=O	.	5%	.	?	.
C=CCNC(=S)N1N=C(c2ccco2)CC1c1ccco1 (stereo not drawn)	.	9%	.	-31%	.
Cc1ccc(NS(=O)(=O)c2ccc(Cl)c(C(=O)Nc3ccccc3-c3nc4ccccc4[nH]3)c2)cc1C	18%	-13%	-31%	?	-6%[59 µM]
O=S(=O)(Nc1cccc2ccccc12)c1cccs1	6%	30%	-11%	0%	6%[12.7 µM]
COCC(=O)NC1CC(C)(C)Cc2c1cnn2-c1ccc(F)cc1 (stereo not drawn)	14%	58%	3%	-3%	.
CCOc1ccc(-n2c(SCC(=O)c3ccccc3)nc3c([nH]c4ccccc43)c2=O)cc1	.	42%[57 µM]	32%	-28%	2%[59 µM]
CN(C)Cc1ccccc1Sc1cccc2ccccc12	-71%	-10%	?	-32%	?
